Experiment [1] deals with Transient receptor potential cation channel subfamily V member 1 (Homo sapiens) (UniProt Q8NER1). Briefly: HTS Assay for Compounds that Act as Enhancers of the Vanilloid Receptor 1 (AID 488979). Also: 0% is about no effect. In a few lines:
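Calcium influx kinetics via Fluo-8 (480/520 nm) in TRPV1-expressing cells, 2000/well cultured overnight at 35.5C. Compound-alone read 3 min (agonist phase), followed by EC20 capsaicin challenge for 2 min (enhancer phase).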

For experiment [2], the target named is Thyrotropin receptor (Homo sapiens) (UniProt P16473). The experiment can be described thus: qHTS Assay for Antagonists of the Thyroid Stimulating Hormone Receptor (AID 488980). Also: series mostly up to about 58 µM; 0% is about no effect. In a few lines: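 HEK293 cells transfected with human TSHR, suspended in HEPES-buffered HBSS with 70 uM RO 20-1724, were treated with compounds plus TSH at EC80 (4 nM final). cAMP was measured by competitive HTRF (cryptate anti-cAMP antibody, cAMP-d2 acceptor).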
A general note: In qHTS, concentration-response curves come from the screen itself.

Experiment [3] concerns the target D(1A) dopamine receptor (Homo sapiens) (UniProt P21728). The experiment can be described thus: HTS Assay for Allosteric Agonists of the Human D1 Dopamine Receptor: Primary Screen for Agonists (AID 488981). Also: 0% is about no effect. In a few lines: (§1)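 Calcium flux in an inducible, force-coupled HEK293 Trex D1 line (overnight at 30 C): agonist mode is the 180 s kinetic read after compound; potentiator mode is the following 180 s read after dopamine at EC20.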

Experiment [4] has the same target. The experiment can be described thus: HTS Assay for Allosteric Agonists of the Human D1 Dopamine Receptor: Primary Screen for Potentiators (AID 488982). Also: 0% is about no effect. The method, boiled down:
as §1

Experiment [5] shares this target. The experiment can be described thus: HTS Assay for Allosteric Agonists of the Human D1 Dopamine Receptor: Primary Screen for Antagonists (AID 488983).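 Also: calcium flux response to an EC80 dopamine challenge measured with no-wash dye; nearly all actives have a fitted effect of over 65% in size.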 Also: potency is read from the fitted curve at half-maximal effect. In a few lines: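 Calcium flux readout, no-wash dye, inducible HEK293 T-REx D1 line (force-coupled). Compound added after 10 s baseline, 180 s kinetic read; then dopamine at EC80, further 180 s read.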
The nature of experiment [6]: Validation screen for small molecules that induce genotoxicity in human embryonic kidney (HEK293T) cells expressing luciferase-tagged ELG1 (AID 493106). Also: 0% is about no effect. The method, boiled down:
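qHTS format; 2,000 HEK293T ELG1-luc cells/well; 23 nL compound via pin tool; 16 hr, 37 °C/5% CO2; ONE-Glo, 30 min RT; luminescence read.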

Experiment [7] addresses ATPase family AAA domain-containing protein 5 (Homo sapiens) (UniProt Q96QE3). Briefly: Validation screen for small molecules that inhibit ELG1-dependent DNA repair in human embryonic kidney (HEK293T) cells expressing luciferase-tagged ELG1 (AID 493107).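 Also: cells co-treated with the DNA-damaging agent 5-fluorouridine alongside compound; series mostly up to about 46 µM; % is scaled to controls: 0 for no effect and ±100 for the full control effect; inhibitors lower the ELG1-luciferase luminescence signal; nearly all actives have a fitted effect of over 70% in size.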 The method, boiled down: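 ELG1-luciferase HEK293T reporter; 5-fluorouridine + compound/DMSO, 16 hr, 37 °C, 5% CO2; ONE-Glo 30 min RT; luminescence read, qHTS format.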

Experiment [8] concerns the target Thyrotropin-releasing hormone receptor (Homo sapiens) (UniProt P34981). Briefly: qHTS for Small Molecule Agonists and Allosteric Enhancers of Human TRH Receptor: Validation Screen for Agonists (AID 493127;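 active = calcium activation more than 3 SD above the typical response in the agonist read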;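 also: intracellular calcium rise by fluo-8 fluorescence before TRH EC20 addition; 0% is about no effect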). The following applies: TRH receptor agonist cell assay; at 2 µM; stronger effect = higher value. The method, boiled down:
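Read-out: intracellular calcium release measured kinetically by FDSS (fluo-8, ex 480/em 530 nm), 1 reading/s after a 10-cycle baseline. TRHR cells, 2000/well, cultured 18 h at 33.5C, dye-loaded at room temp. Compound-evoked positive calcium signal flags agonists.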

The nature of experiment [9]: qHTS for Inhibitors of Cell Surface uPA Generation: Validation Assay (AID 493164).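 Also: RAW 264.7 macrophage cells exposed to compound for 18 h; 0% is about no effect.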 The method, boiled down:
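Compounds are titrated over seven points (2.45 nM–38.3 uM final) onto pre-plated RAW 264.7 cells and incubated for 18 h. Retained intracellular ATP, measured with ATP-Lite, indicates blocked lethal factor entry.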

Experiment [10] deals with Galactokinase (Homo sapiens) (UniProt P51570). Briefly: qHTS Validation Assay for Inhibitors of Human Galactokinase (GALK) (AID 493189). Also: 0% is about no effect. The method, boiled down:
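GALK (5 nM) with 35 uM ATP and 100 uM galactose in HEPES pH8.0, MgCl2, NaCl, DTT, BSA; 1 h at room temperature. Residual ATP read by Kinase-Glo Plus luminescence after 10 min.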

Experiment [11] can be described thus: Validation screen for small molecules that induce DNA re-replication in SW480 colon adenocarcinoma cells (AID 504364). Also: 0% is about no effect. In a few lines:
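Read-out: total Hoechst intensity of nuclei by fluorescence scanning imager; hits raise the fraction of nuclei with elevated DNA content. Cells received compound for 48 hr at 37 C before a 40 min stain.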

The target of experiment [12] is Peptidyl-prolyl cis-trans isomerase NIMA-interacting 1 (Homo sapiens) (UniProt Q13526). Briefly: qHTS Validation Assay to Find Inhibitors of Pin1 (AID 504536; active = well fitted inhibition curve with a large enough effect in the polarisation, with a control signal flat, not every such curve was filed as active; the % refers to the polarisation;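 also: 0% = full Pin1 enzyme wells and -100% = no-enzyme wells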). In a few lines:
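Fluorescence polarization competition: compounds (titration) displace HiFluor-488-labeled Pin1-1b peptide from Pin1 (0.3 uM final) in pH 7.5 HEPES buffer with DTT, 10 min at room temperature; %Activity normalized to no-enzyme wells, curves fitted.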

In experiment [13] the target is Phosphoglycerate kinase, glycosomal (Trypanosoma brucei brucei) (UniProt P07378). The experiment can be described thus: qHTS Validation Assay to Find Inhibitors of Phosphoglycerate Kinase (AID 504547).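 Also: control wells lack PGK and mark full inhibition.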 In a few lines:
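Luminescence end-point (Kinase-Glo Plus, 10 min) after a 60 min room-temperature coupled reaction. GAPDH at 100nM final supplies 1,3-BPG to PGK. Buffer: 100mM TEA pH 7.6, 5mM MgCl2, 0.01% Tween-20. Wells lacking PGK served as controls.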

The target in experiment [14] is phosphoglycerate mutase (Leishmania major) (UniProt Q4Q090). The experiment can be described thus: qHTS Validation Assay to Find Inhibitors of Phosphoglycerate Mutase (AID 504548). Also: series mostly up to about 58 µM; % is scaled to controls: 0 for no effect and ±100 for the full control effect. The following applies: Potency: inhibition qHTS. In a few lines: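 Lm PGAM at 1.25 nM final with substrate in 100 mM TEA pH 7.6, 5 mM MgCl2, 0.01% Tween-20; 45 min at room temperature. Kinase-GloPlus added, 10 min, end-point luminescence read.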

Experiment [15] deals with Ubiquitin carboxyl-terminal hydrolase 1 (Homo sapiens) (UniProt O94782). Briefly: Inhibitors of USP1/UAF1: Pilot qHTS (AID 504865).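 Also: rhodamine fluorescence freed from ubiquitin-rhodamine substrate followed over time; top concentration of the series differs between compounds; % is scaled to controls: 0 for no effect and ±100 for the full control effect; nearly all actives have a fitted effect of over 35% in size.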 In a few lines: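 USP1/UAF1 complex (1nM) preincubated with compound 15 min at room temperature, then Ub-Rho substrate (150nM final) added. Fluorescence read kinetically at 480/540 nm, 6 reads every 60 seconds. Buffer: 50mM HEPES pH 7.8, 0.5mM EDTA, 0.1 mg/ml BSA, 1mM TCEP, 0.01% Tween-20.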

The nature of experiment [16]: Nrf2 qHTS screen for inhibitors: Validation (AID 493153; active = well fitted inhibition curve with a large enough effect in the main read-out, with a control signal flat, not every such curve was filed as active). The following applies: Potency: luciferase luminescence; viability change: measured here: cytotoxicity max response. The method, boiled down:
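Concentration-response test in A549 ARE_Fluc reporter cells (5% FBS OPTI-MEM), compound exposure 18-24 h at 37°C, 5% CO2. Cell viability measured first by CellTiter-Fluor fluorescence; ARE-driven luciferase luminescence then measured as Nrf2 activity.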

The nature of experiment [17]: qHTS for Inhibitors of ATXN expression: Validation of Cytotoxic Assay (AID 588349). Also: % is scaled to controls: 0 for no effect and ±100 for the full control effect. The method, boiled down:
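Cytotoxicity counter-screen: HEK293 cells exposed to compound titrations, 72 hr, 37 degrees C. Read-out is intracellular ATP (CellTiter Glo luminescence) as a viability measure.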

Experiment [18] can be described thus: qHTS for Inhibitors of ATXN expression: Validation (AID 588378). Also: series mostly up to about 57 µM; % is scaled to controls: 0 for no effect and ±100 for the full control effect; nearly all actives have a fitted effect of over 75% in size. In a few lines:
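Luminescence from an ATXN2-FFLuc reporter in HEK293 cells served as read-out after 24 h compound treatment at 37 degrees C; CellTiter-Fluor fluorescence was recorded first to assess viability.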

Molecules are shown by their SMILES. Inconclusive results are not listed. The source made the active and inactive calls. Unless noted, calls follow the shape of the dose curve; as a rule, active = well fitted curve in the direction sought with a large enough effect; inconclusive = small, poorly fitted or top-dose-only effect, or another doubt; inactive = no such curve, though single readings can be large; an effect the other way counts as inactive or inconclusive.

Sequence of phosphoglycerate mutase (Leishmania major) (Q4Q090 1-553): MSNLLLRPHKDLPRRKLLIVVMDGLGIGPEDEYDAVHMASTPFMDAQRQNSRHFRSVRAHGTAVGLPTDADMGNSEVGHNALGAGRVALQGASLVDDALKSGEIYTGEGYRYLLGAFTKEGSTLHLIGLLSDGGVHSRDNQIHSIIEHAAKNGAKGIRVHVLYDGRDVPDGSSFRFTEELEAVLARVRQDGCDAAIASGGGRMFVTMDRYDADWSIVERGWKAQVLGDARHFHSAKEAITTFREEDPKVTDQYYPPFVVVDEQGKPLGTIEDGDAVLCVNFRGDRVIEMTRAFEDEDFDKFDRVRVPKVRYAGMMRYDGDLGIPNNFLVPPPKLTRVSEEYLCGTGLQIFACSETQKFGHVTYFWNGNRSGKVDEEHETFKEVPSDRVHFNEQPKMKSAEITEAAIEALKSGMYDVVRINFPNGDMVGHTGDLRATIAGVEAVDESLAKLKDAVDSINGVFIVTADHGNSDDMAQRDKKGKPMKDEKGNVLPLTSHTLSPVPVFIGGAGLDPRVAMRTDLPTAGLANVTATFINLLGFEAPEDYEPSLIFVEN
Sequence of Thyrotropin-releasing hormone receptor (Homo sapiens) (P34981 whole entry, looked up): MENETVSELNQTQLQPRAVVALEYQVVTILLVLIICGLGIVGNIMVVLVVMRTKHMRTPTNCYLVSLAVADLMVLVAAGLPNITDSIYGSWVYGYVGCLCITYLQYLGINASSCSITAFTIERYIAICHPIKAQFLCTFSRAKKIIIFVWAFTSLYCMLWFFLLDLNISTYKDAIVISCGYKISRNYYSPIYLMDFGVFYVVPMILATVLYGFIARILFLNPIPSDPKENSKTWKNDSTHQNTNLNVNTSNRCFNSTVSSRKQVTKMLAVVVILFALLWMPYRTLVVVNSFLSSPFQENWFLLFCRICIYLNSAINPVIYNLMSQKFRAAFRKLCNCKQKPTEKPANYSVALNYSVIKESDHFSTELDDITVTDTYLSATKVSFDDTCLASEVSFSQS
Sequence of Galactokinase (Homo sapiens) (P51570 whole entry, looked up): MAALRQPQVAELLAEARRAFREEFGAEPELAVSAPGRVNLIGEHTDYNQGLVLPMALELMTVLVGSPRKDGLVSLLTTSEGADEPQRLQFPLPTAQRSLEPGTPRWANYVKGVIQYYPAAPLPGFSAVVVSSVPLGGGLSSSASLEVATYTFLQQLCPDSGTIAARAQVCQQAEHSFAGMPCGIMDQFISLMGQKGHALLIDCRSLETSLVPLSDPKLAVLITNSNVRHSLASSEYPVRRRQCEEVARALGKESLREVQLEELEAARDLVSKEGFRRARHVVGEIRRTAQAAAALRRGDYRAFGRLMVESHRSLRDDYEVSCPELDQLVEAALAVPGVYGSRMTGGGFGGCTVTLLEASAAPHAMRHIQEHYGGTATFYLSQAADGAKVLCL
Sequence of Peptidyl-prolyl cis-trans isomerase NIMA-interacting 1 (Homo sapiens) (Q13526 whole entry, looked up): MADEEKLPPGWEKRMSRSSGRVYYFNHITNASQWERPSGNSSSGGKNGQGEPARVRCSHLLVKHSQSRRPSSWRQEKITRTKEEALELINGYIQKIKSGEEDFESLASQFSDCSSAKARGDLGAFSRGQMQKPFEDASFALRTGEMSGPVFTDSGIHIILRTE
Sequence of D(1A) dopamine receptor (Homo sapiens) (P21728 whole entry, looked up): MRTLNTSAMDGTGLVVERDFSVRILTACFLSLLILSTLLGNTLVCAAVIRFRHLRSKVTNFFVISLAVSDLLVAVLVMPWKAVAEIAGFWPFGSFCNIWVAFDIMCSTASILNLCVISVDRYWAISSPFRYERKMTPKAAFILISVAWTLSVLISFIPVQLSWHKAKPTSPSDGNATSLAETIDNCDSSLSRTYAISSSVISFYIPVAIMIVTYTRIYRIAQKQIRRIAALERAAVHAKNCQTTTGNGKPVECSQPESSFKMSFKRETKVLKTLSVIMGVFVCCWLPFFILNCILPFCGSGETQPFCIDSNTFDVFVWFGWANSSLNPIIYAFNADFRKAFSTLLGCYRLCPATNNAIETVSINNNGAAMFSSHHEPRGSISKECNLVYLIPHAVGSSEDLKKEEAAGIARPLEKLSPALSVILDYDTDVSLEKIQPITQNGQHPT
Sequence of Transient receptor potential cation channel subfamily V member 1 (Homo sapiens) (Q8NER1 whole entry, looked up): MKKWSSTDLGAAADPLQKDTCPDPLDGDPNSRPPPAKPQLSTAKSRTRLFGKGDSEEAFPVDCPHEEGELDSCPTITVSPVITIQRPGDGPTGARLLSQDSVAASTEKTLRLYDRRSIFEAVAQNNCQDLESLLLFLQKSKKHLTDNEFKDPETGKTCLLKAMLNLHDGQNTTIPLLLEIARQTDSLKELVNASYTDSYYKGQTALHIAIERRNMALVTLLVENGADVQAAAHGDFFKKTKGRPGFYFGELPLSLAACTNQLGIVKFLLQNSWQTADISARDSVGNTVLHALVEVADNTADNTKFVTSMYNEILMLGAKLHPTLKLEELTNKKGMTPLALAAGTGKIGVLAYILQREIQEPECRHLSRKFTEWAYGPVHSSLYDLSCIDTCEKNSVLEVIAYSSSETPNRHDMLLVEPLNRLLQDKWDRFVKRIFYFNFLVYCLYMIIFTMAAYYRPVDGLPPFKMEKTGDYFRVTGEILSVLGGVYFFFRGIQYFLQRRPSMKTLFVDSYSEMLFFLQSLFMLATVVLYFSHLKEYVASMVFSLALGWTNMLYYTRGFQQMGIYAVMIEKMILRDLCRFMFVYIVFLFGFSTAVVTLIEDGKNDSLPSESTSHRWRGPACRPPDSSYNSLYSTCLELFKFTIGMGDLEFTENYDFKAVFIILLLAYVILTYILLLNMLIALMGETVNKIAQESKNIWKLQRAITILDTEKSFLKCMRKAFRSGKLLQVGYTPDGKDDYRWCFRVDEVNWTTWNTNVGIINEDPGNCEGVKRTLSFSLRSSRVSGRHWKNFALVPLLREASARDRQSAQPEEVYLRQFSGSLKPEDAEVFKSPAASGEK
Sequence of ATPase family AAA domain-containing protein 5 (Homo sapiens) (Q96QE3 whole entry, looked up, the tested form may be a part): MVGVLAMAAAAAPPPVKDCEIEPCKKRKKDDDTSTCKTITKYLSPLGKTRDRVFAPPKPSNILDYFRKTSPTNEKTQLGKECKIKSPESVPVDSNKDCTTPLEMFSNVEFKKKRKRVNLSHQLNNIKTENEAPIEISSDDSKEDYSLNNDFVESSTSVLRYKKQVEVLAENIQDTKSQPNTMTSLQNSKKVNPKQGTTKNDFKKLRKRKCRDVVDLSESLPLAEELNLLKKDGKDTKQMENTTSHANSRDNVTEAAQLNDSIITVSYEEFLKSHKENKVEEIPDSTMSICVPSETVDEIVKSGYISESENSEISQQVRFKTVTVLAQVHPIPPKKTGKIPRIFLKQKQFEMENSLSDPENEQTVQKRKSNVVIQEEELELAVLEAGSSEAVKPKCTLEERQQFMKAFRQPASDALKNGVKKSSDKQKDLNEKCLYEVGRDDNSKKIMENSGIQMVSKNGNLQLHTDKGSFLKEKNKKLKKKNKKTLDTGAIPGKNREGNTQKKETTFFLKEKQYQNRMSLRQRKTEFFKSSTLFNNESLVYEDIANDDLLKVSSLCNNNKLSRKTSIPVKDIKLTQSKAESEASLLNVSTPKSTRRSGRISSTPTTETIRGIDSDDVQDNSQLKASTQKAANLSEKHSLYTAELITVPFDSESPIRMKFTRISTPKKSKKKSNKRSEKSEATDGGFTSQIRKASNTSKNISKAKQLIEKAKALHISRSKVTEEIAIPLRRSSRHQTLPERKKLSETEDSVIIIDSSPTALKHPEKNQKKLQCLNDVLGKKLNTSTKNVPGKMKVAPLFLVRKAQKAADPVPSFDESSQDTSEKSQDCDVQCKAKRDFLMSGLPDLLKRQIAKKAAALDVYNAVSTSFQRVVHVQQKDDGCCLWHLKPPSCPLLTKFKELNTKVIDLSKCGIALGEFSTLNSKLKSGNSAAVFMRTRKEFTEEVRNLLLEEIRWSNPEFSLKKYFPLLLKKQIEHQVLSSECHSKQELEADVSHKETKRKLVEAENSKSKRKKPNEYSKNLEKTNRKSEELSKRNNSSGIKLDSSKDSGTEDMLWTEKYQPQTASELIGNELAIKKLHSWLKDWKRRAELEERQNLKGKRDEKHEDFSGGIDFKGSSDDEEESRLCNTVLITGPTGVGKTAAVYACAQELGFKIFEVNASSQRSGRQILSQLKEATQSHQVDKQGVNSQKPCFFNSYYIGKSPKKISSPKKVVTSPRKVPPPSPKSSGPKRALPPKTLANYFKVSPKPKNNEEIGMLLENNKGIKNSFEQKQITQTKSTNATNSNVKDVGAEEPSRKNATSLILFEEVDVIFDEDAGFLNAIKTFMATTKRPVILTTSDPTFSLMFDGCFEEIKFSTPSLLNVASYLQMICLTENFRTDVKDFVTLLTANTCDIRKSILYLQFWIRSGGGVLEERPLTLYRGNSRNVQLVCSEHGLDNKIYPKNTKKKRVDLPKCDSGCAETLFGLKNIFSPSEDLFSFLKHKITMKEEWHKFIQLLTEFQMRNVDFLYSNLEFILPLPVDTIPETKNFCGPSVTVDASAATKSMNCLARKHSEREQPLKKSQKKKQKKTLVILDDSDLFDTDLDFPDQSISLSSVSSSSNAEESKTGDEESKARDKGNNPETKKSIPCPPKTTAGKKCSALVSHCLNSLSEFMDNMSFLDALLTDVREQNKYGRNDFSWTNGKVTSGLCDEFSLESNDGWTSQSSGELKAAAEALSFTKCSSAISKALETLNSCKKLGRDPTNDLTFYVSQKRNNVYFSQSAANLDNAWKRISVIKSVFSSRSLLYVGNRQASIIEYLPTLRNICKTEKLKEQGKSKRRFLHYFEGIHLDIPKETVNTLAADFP

For the compound `C#CC(N)CCC(=O)O` (configuration not stated), the outcome in [1], in experiment [2] and in experiment [9] was inactive. Besides, the Potency result in [3], in experiment [4], in experiment [5], in [6], in experiment [7] and in experiment [10] was “inactive” each time. The Potency result in experiment [11], in experiment [12], in [13], in experiment [14] and in [15] was “inactive” each time. In experiment [8], the activation was 0.625% (inactive).
`O=C(O)c1cc2cc(F)ccc2[nH]1`: the result in [1], in [2] and in experiment [9] was inactive. In addition, the Potency entry in experiment [3], in experiment [4], in [5], in [6], in [7] and in [16] was “inactive” each time. Further, the Potency entry in experiment [10], in experiment [11], in experiment [12], in experiment [14], in [15] and in experiment [17] was “inactive” each time. The activation in [8] is -2.56% (inactive). Further, in experiment [16], the viability change was 4.46%.
As to `CN(C)C(=O)/N=N/C(=O)N(C)C`, the result in [1], in experiment [2] and in experiment [9] was inactive. For the same compound, the Potency entry in experiment [3], in [4], in experiment [5], in [6], in experiment [7] and in experiment [16] was “inactive” throughout. For the same compound, the Potency result in experiment [10], in [11], in [12], in [14], in [15] and in experiment [18] was “inactive” each time. Also, the activation in experiment [8] was 0.75% (inactive). Also, the viability change in [16] came out at 1.53%.
Regarding `COc1cccc(OC)c1OCCNCC1CSc2ccccc2O1` (configuration not stated), the outcome in [1], in experiment [2] and in experiment [9] was inactive. The Potency entry in [3], in [4], in experiment [6], in experiment [7], in experiment [16] and in [10] was “inactive” throughout. For the same compound, the Potency entry in [12], in [13] and in experiment [14] was “inactive” each time. Further, the Potency in experiment [5] is 1.26 µM (active). The activation in [8] is -3.81% (inactive). Further, the viability change in [16] is -8.63%.
`COc1cc(N)c(Cl)cc1C(=O)OCCN1CCCCC1`: the result in [1] and in experiment [2] was inactive. In addition, the Potency entry in [3], in [4], in experiment [5], in experiment [6], in experiment [7] and in [16] was “inactive” throughout. For the same compound, the Potency entry in [10], in experiment [11], in [12], in [13], in experiment [15] and in experiment [17] was “inactive” throughout. The Potency entry in [18] was “inactive”. Besides, the activation in experiment [8] is -2.44% (inactive). Further, the viability change in experiment [16] was -3.02%.
For the compound `Oc1ccc(Cn2cc[nH]c2=S)cc1`, the outcome in experiment [1] and in experiment [2] was inactive. The Potency result in experiment [3], in experiment [4], in experiment [5], in [6], in experiment [7] and in [16] was “inactive” in each case. Further, the Potency result in experiment [10], in [11], in [12], in experiment [13], in experiment [14] and in experiment [15] was “inactive” in each case. In addition, the Potency entry in [17] and in experiment [18] was “inactive” throughout. In addition, the activation in [8] is 1.06% (inactive). Also, in experiment [16], the viability change came out at 0.593%.
For `Nc1nc2[nH]c(=O)cnc2c(=O)[nH]1`, the result in experiment [1], in experiment [2] and in experiment [9] was inactive. For the same compound, the Potency entry in [3], in experiment [4], in [5], in experiment [6], in experiment [7] and in [10] was “inactive” in each case. Moreover, the Potency result in experiment [11], in [12], in experiment [14], in experiment [15], in [17] and in experiment [18] was “inactive” each time. Also, the activation in experiment [8] was 0.312% (inactive).
With `CC1=C(C(=O)O)N2C(=O)[C@@H](NC(=O)C(N)C3=CCC=CC3)[C@H]2SC1` (some centres not stated), the result in experiment [1], in [2] and in [9] was inactive. Further, the Potency entry in experiment [3], in experiment [4], in experiment [5], in experiment [6], in [7] and in experiment [16] was “inactive” each time. Moreover, the Potency entry in [10], in [11], in experiment [13], in [14], in [15] and in experiment [17] was “inactive” each time. Besides, the Potency entry in [18] is “inactive”. For the same compound, the viability change in [16] stood at 3.51%.

These data come from PubChem BioAssay (NCATS).
